# This is a sample that favours compounds with a hit; in the whole collection about 12% have one here.
# ALDH1A1 inh – blocks purified human ALDH1A1 activity | Purified ALDH1A1, NADH fluorescence, propionaldehyde substrate | Potency, µM (series often up to 75.3 µM), for inactives: at the highest dose activity, negative = inhibition, hits mostly inhibitors | 220,000 compounds, 7.3% hits | AID 1030; active = well fitted inhibition curve with a large enough effect, not every such curve was filed as active; inconclusive = small, poorly fitted or top-dose-only effect, or another doubt; inactive = no such curve, though single readings can be large or run the other way;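 note: plate controls were no enzyme wells and a reference inhibitor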
# Sfp PPTase inh – blocks B. subtilis Sfp PPTase activity | Biochemical Sfp PPTase activity, qHTS | Q9F4F7 | Potency, µM, without a hit: largest response in the series, negative = inhibition, actives largely listed as inhibitors | 310,000 compounds, 3.5% hits;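 note: the enzyme is Sfp with the accession as filed and its product quenches rhodamine fluorescence; 0% = enzyme reaction without inhibitor and -100% = no enzyme wells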
#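 Fluorescence-quenching assay: 15 nM Sfp-PPTase preincubated 15 min at room temperature with compound, then 5 uM rhodamine-CoA and 12.5 uM BHQ-2-labelled YbbR peptide added. Fluorescence (ex 525/em 598 nm) read at start and after 30 min; difference gives rate.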
# PLK1 PBD block – blocks phosphopeptide binding to human PLK1 polo-box domain | P53350 | Plk1 PBD binding of FITC phosphopeptide, fluorescence polarization | Potency, µM, for the others: max response, negative = inhibition, most hits filed as inhibitors | 360,000 compounds, 2.8% hits | AID 720504; note: series mostly up to about 57 µM; nearly all actives have a fitted effect of over 65% in size
# RORg inh – ROR gamma (mouse) transcription inhibition; P51450; Drosophila S2 Gal4-RORgamma UAS-luciferase reporter, 20 h; Potency, µM (series often up to 53.6 µM), for the others: at the highest dose activity change, negative = inhibition, usual class: inhibitors; 310,000 compounds, 5.4% hits; note: nearly all actives have a fitted effect of over 60% in size
# Target sequence (P51450 whole entry, looked up, the tested form may be a part): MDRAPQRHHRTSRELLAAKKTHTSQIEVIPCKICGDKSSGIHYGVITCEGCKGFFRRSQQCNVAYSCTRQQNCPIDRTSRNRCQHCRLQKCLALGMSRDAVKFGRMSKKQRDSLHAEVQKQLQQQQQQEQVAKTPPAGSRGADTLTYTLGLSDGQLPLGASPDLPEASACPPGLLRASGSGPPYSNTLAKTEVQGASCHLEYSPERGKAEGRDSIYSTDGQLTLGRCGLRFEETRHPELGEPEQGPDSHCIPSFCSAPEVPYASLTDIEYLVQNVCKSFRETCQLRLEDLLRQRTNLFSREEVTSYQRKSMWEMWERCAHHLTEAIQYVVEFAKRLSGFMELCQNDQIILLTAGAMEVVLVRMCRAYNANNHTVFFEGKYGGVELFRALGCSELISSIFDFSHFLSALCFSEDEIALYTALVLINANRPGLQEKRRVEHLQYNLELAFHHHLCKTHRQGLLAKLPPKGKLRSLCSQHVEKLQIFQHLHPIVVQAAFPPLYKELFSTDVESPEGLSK
#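 Drosophila Schneider cells stably carrying a metallothionein-driven Gal4 DBD–ROR gamma fusion and a UAS-Photinus luciferase reporter were exposed to compound for 1 hr, then induced with copper sulfate (700 uM final) for 20 hr at ambient temperature before luminescence reading.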
# Gal4-VP16 FLuc – counter-screen for ROR gamma inhibitors: Gal4-VP16 reporter; AID 2546; 310,000 compounds, 3.5% hits; Potency, µM (series often up to 53.6 µM), inactives show at the top dose activity, negative = inhibition, most hits filed as inhibitors; Drosophila S2 Gal4-VP16 UAS-luciferase, luminescence, 20 h;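 note: Gal4-VP16 expression switched on by copper sulfate through the metallothionein promoter; nearly all actives have a fitted effect of over 50% in size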
# * hit, by the source's call; ? = inconclusive; / = no result given; [ ] = dose if it differs, or a comment. Unless noted, calls come from the whole dose curve; as a rule, active = well fitted curve in the direction sought with a large enough effect; inconclusive = small, poorly fitted or top-dose-only effect, or another doubt; inactive = no such curve, though single readings can be large; an effect the other way counts as inactive or inconclusive. Unless noted, % is set by controls: 0 for no effect and ±100 for the full control effect; potency is the fitted concentration of half-maximal effect.
SMILES,ALDH1A1 inh,Sfp PPTase inh,PLK1 PBD block,RORg inh,Gal4-VP16 FLuc
O=C(NCCO)Nc1ccc2nc(-c3ccco3)c(-c3ccco3)nc2c1,?,18µM*,/,4%,?
COc1ccc(CCNC2CC(=O)N(CCc3ccc(OC)c(OC)c3)C2=O)cc1OC (stereo not given),6.3µM*,-15%,-14%,?,0%
CCOc1ccc(NC(=O)CN2C(=O)COc3ccc(S(=O)(=O)N4CCCCC4)cc32)cc1,/,4%,27µM*,5%,1%
CC(=O)Nc1ccc(NC(=O)C(C)OC(=O)c2ccccc2NS(=O)(=O)c2cccs2)cc1 (stereo not given),/,4%,-1%,18%,7%
COc1ccc(-c2csc3ncnc(Cl)c23)cc1,-6%,-2%,-3%,?,-17%
Cc1nn(C(C)C(=O)Nc2sc3c(c2C#N)CCCC3)c(C)c1[N+](=O)[O-] (stereo not given),-10%,19%,-11%,22%,-7%
CCN(CC)C(=O)CC(c1ccccc1)c1ccco1 (stereo not given),-11%,-16%,-7%,6%,-10%
CC(C)(C)S(=O)(=O)/C(C#N)=C/c1sccc1C1OCCO1,7.9µM*,4%,21µM*,-1%,9%
CCCCCCn1c(=O)n2n(c1=O)[C@@H]1CN(S(=O)(=O)c3ccc(C)cc3)C[C@]1(O)[C@@H](OC(=O)Nc1c(C)noc1C)C2,/,/,-21%,/,/
COC(=O)C/C=C/[C@@H](C)[C@@H](/C=N/O[C@@H](C)c1cn([C@H](CO)Cc2ccccc2)nn1)NS(=O)(=O)c1ccc(C)cc1,18µM*,4%,/,?,-3%
COc1cccc(C(=O)NCCCNC(=O)c2cccc(OC)c2)c1,/,18%,3%,21%,13%
Cn1c(N)c(C(=O)COC(=O)c2cncc(Br)c2)c(=O)n(C)c1=O,11µM*,-2%,-9%,-18%,0%
CCNC(=O)C1(C)CCN(C(=O)c2ccccc2C(F)(F)F)C1 (stereo not given),/,/,-9%,/,/
COc1cc(Cl)c(C)cc1NC(=O)c1ccccc1NC(=O)CN1CCN(c2ccccn2)CC1,/,/,-4%,/,/
CCOC(=O)c1sc(NNC(=O)c2ccc(F)cc2)nc1C,/,6%,-3%,0.71µM*,7.1µM*
Cc1scc(C(=O)N/N=C/c2ccc(OC(C)C)cc2)c1C,-3%,-10%,-5%,-14%,-23%
Cc1cc(=O)[nH]c(-n2nc(C)c(Oc3ccccc3O)c2C)n1,9%,19%,-7%,4.5µM*,11µM*
CC(=O)Nc1ccc(OCCOc2ccc([N+](=O)[O-])cc2)cc1,/,89µM*,-18%,15%,1%
Cc1ccc(NC(=O)C(c2ccccc2)N2CCN(C(=O)c3ccco3)CC2)cc1Cl (stereo not given),/,/,1%,/,/
CCC(C)n1cnc2c(c1=O)c1nc3ccccc3nc1n2Cc1ccccc1OC (stereo not given),?,11%,-10%,6%,0%
COc1ccccc1/C=N/N1C(=O)C2C3C=CC(CC3)C2C1=O (stereo not given),7.1µM*,13%,-4%,-11%,-6%
CCn1c(CN2CCN(c3cccc(C)c3C)CC2)n[nH]c1=S,-8%,6%,-4%,4µM*,7.1µM*
CCOC(=O)c1c[nH]c(=S)n1C,-7%,?,-8%,11µM*,-2%
COc1ccc(NC(=O)Nc2cccs2)cc1Cl,-12%,45µM*,-11%,4%,-11%
COc1cc([N+](=O)[O-])cc2sc(NC(=O)c3c(F)cccc3F)nc12,7.9µM*,9%,-12%,24%,?
SMILES,ALDH1A1 inh,Sfp PPTase inh,PLK1 PBD block,RORg inh,Gal4-VP16 FLuc
COc1cc(-c2nc(-c3ccc(Br)o3)no2)cc(OC)c1OC,-4%,-7%,-4%,7%,3%
CCOC(=O)c1c(C)[nH]c(C(=O)COC(=O)CNC(=O)c2ccc(Br)cc2)c1C,3%,7%,4%,?,-2%
COc1ccc(Oc2ncc3nc(-c4ccc(F)cc4)c(=O)n(Cc4cccs4)c3n2)cc1,?,6%,/,-20%,-4%
CCc1nc2ccc(C(=O)Nc3cccc(OCC(=O)N(C)C)c3)cn2c1N(CCC(C)C)CCN(C)C,/,/,0%,/,/
COc1ccc(NC(=O)N2CCc3nc(COc4ccccc4)c4c(c3C2)CO[C@@H](C)C4)cc1,22%[13.5 µM],-1%,/,/,/
S=c1[nH]nc(-c2ccccn2)n1/N=C/c1cccc(Cl)c1,?,1%,?,11µM*,?
O=C(O)CCc1ccc(-c2ccc(Cl)cc2)n1NC(=O)c1ccc(O)cc1,-4%,-9%,-17%,-11%,-3%

# Compound activity as filed in PubChem.
